How the values were obtained:
Assay in all cases: PBM binding z-score (relative to random genomic background probes); higher = stronger binding; sequences stand for … in GC…GCGATTGACAGCGTAGAATGAAGG
[1] = system: RARb homodimer (NR concentration 270 nM)
Method in brief: (§1)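 Probes were double-stranded and carried 34-nt variable regions with direct-repeat seeds, single-nucleotide variants, half-site ablations and random human genomic background sequences, printed on custom Agilent 4×180K protein-binding microarrays. Arrays were incubated 1 h with ligand-free nuclear receptor dimers in PBS pH 7.4, 2% milk, 0.02% Triton X-100, 1 mM DTT, 0.2 mg/mL BSA and 0.4 mg/ml salmon testes DNA. Antibodies against each partner (one per run) detected binding, and scanned fluorescence was regression-normalized. Binding z-scores use the random background probes as reference.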

[2] = system: RARg:RXRa (NR concentration 270 nM, RXRa partner concentration 90 nM)
Method in brief: as §1

[3] = system: RARg homodimer (NR concentration 270 nM)
Method in brief: as §1

[4] = system: RXRa DBDmut IVT, anti-RXR (DBD mutation: RXRa K156A/R161A, NR concentration 90 nM)
Method in brief: as §1

[5] = system: RXRa homodimer (NR concentration 180 nM)
Method in brief: as §1

[6] = system: THRa:RXRa (NR concentration 90 nM, RXRa partner concentration 90 nM)
Method in brief: as §1

[7] = system: THRa homodimer (NR concentration 90 nM)
Method in brief: as §1

[8] = system: VDR homodimer (NR concentration 270 nM)
Method in brief: as §1

Sequence	PBM binding z-score [1]	PBM binding z-score [2]	PBM binding z-score [3]	PBM binding z-score [4]	PBM binding z-score [5]	PBM binding z-score [6]	PBM binding z-score [7]	PBM binding z-score [8]
TTACCAAGGAGAAAGGTCGTTGATGCACGCCTTG	1.55	1.43	0.929	0.362	2.29	1.48	-0.13	1.17
GATACAGGGTCAGCAAGAGGCCAGAGTATGGAAA	3.45	6.61	4.76	1.16	4.52	3.21	0.361	0.548
TATACAGGGACAAAGGCCAGAGTACGAATGTCGA	1.4	1.29	1.58	-0.217	0.385	0.949	-0.0231	0.738
CCTTACGGGTCACTGACAGGTTGTAGCATTTGGA	3.13	5.06	4.23	2.01	4.67	2.65	0.174	0.754
TCGAGTAGGTTAGTCGGCGCATTCAGCCAACATA	-0.408	-0.412	-0.662	-0.0124	-0.244	-0.542	-0.648	-0.26
CGGACTAGGTCAGAACAGGACAGTGAAGGATGAT	1.79	2.4	2.97	0.496	1.15	3.38	0.402	-0.0539
TGTCAAAGTTCAAAGGTAACGTAGGTATCCACAC	4.01	6.19	6.01	4.14	7.19	3.05	-0.392	3.97
CGTCCAAGGTCAAAGGAGGTCAGTGAAGACAGAT	5.57	6.67	7.08	3.52	6.32	5.42	2.98	4.01
CCGACTGGGGCAAAGGTAACCATACTCAGTACGA	0.873	1.28	0.824	-0.208	1.19	0.563	-0.249	-0.353
TCTGCTAGGTCAACGATGGTCAGCTAATCTGCTA	3.36	4.01	4.95	1.24	2.42	3.15	0.461	-0.403
ATCTCTAGGTAAAGGTAGTTCAGTGAATGCAAAT	0.964	0.44	0.605	0.345	0.164	1.21	0.679	1.12
CGTCAAAGTTCAACTAACGTAACGTAAAGCACGC	4.09	5.71	6.79	4.56	4.65	1.97	0.0138	3.38
GATACAGGGTCAAGGCCATAGTACGCGTATTGAT	3.69	5.34	5.15	2.44	5.52	3.54	1.52	2.22
CCTAGCAGGCGAATCTGGGTCACTCAAGGCTTGA	1.53	0.494	0.428	0.0113	0.669	2.71	0.222	-0.316
TAGCCGAGGTCATGGGCCAGTATACCACGCGAAC	4.19	6.64	6.26	3.46	7.64	4.25	2.71	3.91
CAAACTAAGTCAAAGGTCAAAGTCGAGCCAACCA	4.68	6.82	5.86	2.2	8.46	3.74	0.739	2.93
CCGAGTTGGTTATGGGGCATTCAGGCAACGGTGA	0.393	-0.17	-0.319	1.14	0.0354	0.111	0.472	0.996
TCTATTAGTTGATTAAGGCAACCGAAACAGCGGA	-0.49	0.163	0.201	1.35	0.349	0.746	0.601	0.261
TAGCCTAGGTCAGATCGGGCCATTATACGCTATA	2.15	2.48	3.68	-0.0922	1.36	4.25	0.543	-0.154

Sequence	PBM binding z-score [1]	PBM binding z-score [2]	PBM binding z-score [3]	PBM binding z-score [4]	PBM binding z-score [5]	PBM binding z-score [6]	PBM binding z-score [7]	PBM binding z-score [8]
TCTTGTAGATCAAAGGTTAATAAAGCCGAAGCCT	1.25	1.51	0.841	1.09	2.55	1.32	-0.223	0.243
TAGCCTAGGTCATGCAGGGGCCAGTATAGAAAGC	3.35	6.15	4.48	0.31	3.12	3.29	0.474	0.435
TTACCAGGGTGAAAGGTCGTTGATGCACGCCTTG	2.58	3.82	1.48	0.566	6.13	2.9	0.639	1.87
TCGAGTAGGTTAGGGGCATTCCGAATGGCGTCGA	0.646	0.44	-0.221	0.278	0.54	0.556	-0.0824	0.859
GCTCGGAGGACAAGGTGAGAGCTTTGTCCGTAGA	0.56	0.159	0.805	-0.507	-0.256	1.5	0.465	-0.74
AGTCAAAGTTCACTCGGTAACGTAAGATTCAGCT	3.89	4.91	5.79	4.02	3.83	1.79	-0.0176	4.11
ATCTCTAGGTAACCAAGTTCAGTGTATGCCGAAC	1.47	0.771	0.637	0.982	0.429	1.48	0.867	2.85
GCGACTGGGGCATCAGCAGGTGACCATAACTTAA	0.835	0.367	0.374	-0.296	-0.0343	0.956	-0.08	-0.617
TCGAGTAGGTTAGGGGCATTGAGAATGGCGTCGA	0.964	0.14	0.129	0.205	0.572	0.83	0.383	0.492
CGTCCAAGGTCAAGGTCAGTGCAAGAGACTCGAA	5.45	6.95	7.95	3.52	6.56	4.21	3.91	3.18
ATCTGTAGGTAAGACTCAGTTCAGTGAAGAACGC	0.419	0.15	-0.0533	0.0968	0.114	0.687	0.0437	0.939
CATACATGGTCAGCTAGGCCAGAGTAGGGACGGC	0.263	0.156	0.731	-0.604	0.103	-0.289	-0.393	-1.02
CCTACGGGGCCATCAGGTCATTGATATCAACGTT	3.1	3.1	2.83	0.971	2.02	3.6	2.97	2.45
TCTTGTAGACCAACAGGAGGTTAAGAAAGATCGA	0.694	0.411	0.151	0.322	0.799	0.789	-0.614	-0.388
GCTAGAAGGCCATTTGGGTCACTCAATGACGGGC	2.47	1.61	2.24	0.256	1.05	2.42	0.686	1.05
ATATGTAGGTTACATCAGGGTCATTCAGGCTATG	3.47	4.16	2.29	1.46	4.28	4.05	2.29	3.17
TCAGACAGGTGAAGGTAACTAAGGTACGCAGTCG	0.841	0.733	0.744	1.14	1.05	1.43	0.595	-0.102
ATATGTAGGTTAAGGGTCGTTCAGGTTGGTTCGC	2.6	2.82	1.63	1.64	3.9	2.48	1.75	2.58
CGAAATAGGTCAGAACAGGACAGTGAAGGATGAT	2.82	3.36	4.15	0.269	2.42	4.13	0.228	0.382

Sequence	PBM binding z-score [1]	PBM binding z-score [2]	PBM binding z-score [3]	PBM binding z-score [4]	PBM binding z-score [5]	PBM binding z-score [6]	PBM binding z-score [7]	PBM binding z-score [8]
AATACAGGGTCATCGTAGGCCAGAGAACGCACAG	3.8	6.12	5.66	3.55	6.83	4.95	1.74	2.9
GCTAGTTGGTCACTAAAAGGTCACACACCGGTCG	5.51	5.78	5.45	0.465	5.16	3.61	1.7	2.13
TAGCCTGGGTCATGCGGGCCAGTATAGTGTCGGC	2.5	3.64	3.37	-0.265	3.11	2.46	-0.102	0.606
TATACAGGGTCAAAGGCCAGAGTACGAATGTCGA	3.67	5.46	5.12	3.02	6.7	3.76	0.87	3.4
ATCTCTACGTAACCAAGTTCAGTGAATGCCGAAC	1.18	0.251	0.741	0.846	0.369	0.592	0.325	2.27
GCTCGGAGGACAAGTTCAGAGCTTTGTCCGTAGA	1.38	0.89	1.25	1.73	0.198	1.27	-0.148	1.89
AGTATTAGTTGAGACGAGGGCAACCGATAGGTTG	1.37	0.642	0.922	0.464	0.65	2.68	0.356	1.53
TAGCCTAGGTGATGGGCCAGTATACCACGCGAAC	-0.0783	-0.276	-0.196	-1.47	-0.236	-0.153	-0.23	-0.76
TCATATAGGTAATTGCTAGGTGAAAGTCCGATCT	0.402	0.393	0.128	1.47	0.589	1.44	0.689	0.282
TCTGCGAGGTCAACGATGGTCAGCTAATCTGCTA	4.5	6.57	7.19	3.91	7.18	4.26	2.92	3.6
GGAACGAGGGCAAAGTTGATAGGATCTGTCGACG	1.32	2.19	1.89	2.92	2.12	1.36	-0.0299	1.34
TAGCCTAGGTCGGATCGGGCCAGTATACGCTATA	0.206	0.17	0.282	-1.2	-0.0599	2.67	-0.787	-0.985
GTACCAAGGTGAATAGGTGGTTGATGAGTAGGCG	0.863	0.652	0.628	-0.536	0.63	1.3	0.799	-0.0991
ATCTCTAGGTAAACATAGTTCAGTGAATGCAAAT	1.42	0.884	0.928	-0.105	0.495	1.07	0.425	0.447
TTACCAAGGTGAGCTAAGGTCGTTGATCCAACTC	1.72	1.56	1.15	-0.158	1.65	4.71	2.41	1.29
TCTAGTTGGTCACGAAGGTCACACACGACGGGTA	4.07	4.7	5.06	1.09	4.24	3.02	1.5	2.09
CGAACTAGGTAATTGACAGGACAGTGAATAGTAA	0.027	0.00313	0.198	0.0767	-0.137	0.166	-0.0579	-0.054
CCTATTAGTTGACCATAAGGGCTACCGAAGCTCG	1.04	0.591	0.633	0.659	0.214	0.318	0.305	0.787
CCGACTGGGGCAAGGTTAGCATAACGCACAGCCA	0.752	0.574	0.814	-0.5	0.57	0.333	-0.266	-0.191

Reference: the supplement of paper PMC6555819
